Results: PubChem BioAssay AID624405 (Broad Institute, 2012)
The whole screen tested about 1,900 compounds, of which about 250 (13%) were called active. Another 4% or so got no clear call; they are omitted.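 The calls were made as follows: active = fitted curve reaches 40% rescue activity at or below the top valid dose, in every test run; inconclusive = test runs disagree, some active and some inactive; inactive = every run misses the threshold or moves the wrong way.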 A selection follows. Results with a measured potency or affinity are listed apart.

test: rescue of simvastatin-induced ATP loss – cell-based, C2C12 myotubes, ATP luminescence, cherry pick, dose response (AID 624405); settings: 48 h, scaled: DMSO wells 0, geranylgeraniol wells 100; series mostly up to 19.5 µM;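 also: myotubes are challenged with simvastatin at 10 µM to lower ATP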

| SMILES | outcome |
| --- | --- |
| O=C(CSc1nnnn1-c1cccc2c1CCCC2)N1CCCCC1 | inactive |
| Cc1ccc(NC(=O)c2cccc(OCc3c(C)noc3C)c2)cc1 | inactive |
| COCCNC(=O)Nc1ccc2nc(-c3cccs3)c(-c3cccs3)nc2c1 | inactive |
| O=C(CSc1nnc(CNc2ccc(F)cc2)n1Cc1ccccc1)N1CCOCC1 | inactive |
| COc1ccc(NC(=O)CSc2nccc(C)n2)cc1 | inactive |
| Cc1ccc(NC(=O)CCNS(=O)(=O)c2ccc3[nH]c(=O)oc3c2)cc1F | inactive |
| C[C@@H]1CN([C@H](C)CO)C(=O)c2cc(C#CC3CCCCC3)cnc2O[C@H]1CN(C)C(=O)C1CCCCC1 | inactive |
| CCOC(=O)c1cccc(NC(=O)C2CCCO2)c1 (stereo not drawn) | inactive |
| Cc1ccc(C2C=C(c3ccccc3OC(F)F)Nc3ncnn32)cc1 (stereo not drawn) | inactive |
| CNC(=O)CC(=O)Nc1ccccc1C(=O)O | inactive |
| O=c1c2c3c(sc2nc2n1CCCS2)CCCC3 | inactive |
| C=CCOC(=O)c1ccc(-n2cncn2)nc1 | inactive |
| CCOCCc1nnc(NC(=O)C(CC)c2ccccc2)s1 (stereo not drawn) | inactive |
| CCC(C(=O)Nc1ccccc1-c1ccccc1)c1ccccc1 (stereo not drawn) | inactive |
| COc1ccc(S(=O)(=O)Nc2ccc3c(c2)CC(=O)N([C@H](C)CO)C[C@@H](C)[C@H](CN(C)Cc2ccccc2)O3)cc1 | inactive |
| C[C@@H]1CN([C@H](C)CO)C(=O)Cc2cc(NS(=O)(=O)c3cccs3)ccc2O[C@@H]1CN(C)Cc1ccc(-c2ccccc2)cc1 | inactive |
| COc1ccc(CN(C)C[C@@H]2Oc3ccc(NS(=O)(=O)c4ccc(C)cc4)cc3CC(=O)N([C@H](C)CO)C[C@H]2C)cc1 | inactive |
| Cc1ccc(S(=O)(=O)Nc2ccc3c(c2)CC(=O)N([C@H](C)CO)C[C@@H](C)[C@H](CN(C)Cc2ccc(-c4ccccc4)cc2)O3)cc1 | inactive |
| C[C@@H]1CN([C@@H](C)CO)C(=O)Cc2cc(NS(=O)(=O)c3ccc(F)cc3)ccc2O[C@H]1CN(C)Cc1ccc(-c2ccccc2)cc1 | inactive |
| COc1ccc(CN(C)C[C@H]2Oc3ccc(NS(=O)(=O)c4ccccc4)cc3CC(=O)N([C@@H](C)CO)C[C@@H]2C)cc1 | inactive |
| C[C@H]1CN([C@@H](C)CO)C(=O)Cc2cc(NS(=O)(=O)c3cn(C)cn3)ccc2O[C@@H]1CN(C)Cc1ccc(-c2ccccc2)cc1 | inactive |

| SMILES | outcome |
| --- | --- |
| Cc1ccc(S(=O)(=O)Nc2ccc3c(c2)CC(=O)N([C@@H](C)CO)C[C@@H](C)[C@H](CN(C)Cc2ccc(Oc4ccccc4)cc2)O3)cc1 | inactive |
| COc1ccc(CN(C)C[C@H]2Oc3ccc(NS(=O)(=O)c4ccc(F)cc4)cc3CC(=O)N([C@@H](C)CO)C[C@@H]2C)cc1 | inactive |
| COC(=O)CCC(=O)Nc1sc(C)c(C)c1C(N)=O | inactive |
| C[C@@H]1CCCCO[C@@H](CN(C)C(=O)C2CCCCC2)[C@H](C)CN([C@@H](C)CO)C(=O)c2cc(NS(=O)(=O)c3ccccc3)ccc2O1 | inactive |
| COc1ccc(CN2[C@@H]3CNc4ccccc4[C@@H]3[C@@H]2CO)cc1 | inactive |
| C[C@@H]1CCCCO[C@H](CN(C)C(=O)NC2CCCCC2)[C@H](C)CN([C@@H](C)CO)C(=O)c2cc(NC(=O)Nc3cccc4ccccc34)ccc2O1 | inactive |
| C[C@H](CO)N1C[C@H](C)[C@@H](CN(C)Cc2ccc(Oc3ccccc3)cc2)Oc2ccc(NC(=O)Cc3cn(C)c4ccccc34)cc2CC1=O | inactive |
| O=C(OCC(=O)N1CCOCC1)c1ccccc1SCC(=O)N1CCCC1 | inactive |
| C[C@H](CO)N1C[C@H](C)[C@@H](CN(C)Cc2ccc(C(F)(F)F)cc2)Oc2ccc(NS(=O)(=O)c3cccs3)cc2CC1=O | inactive |
| CC(=O)N1CCN(c2nnnn2-c2ccccc2)CC1 | inactive |
| COCc1cc(C)nc(N2CCN(Cc3ccccc3)CC2)c1C#N | inactive |
| COc1ccc(S(=O)(=O)Nc2ccc3c(c2)C(=O)N([C@@H](C)CO)C[C@@H](C)[C@H](CN(C)C(=O)c2ccccc2)OCCCC[C@@H](C)O3)cc1 | inactive |
| COc1ccc2[nH]c(=O)c(CN(CCc3ccccc3)C(C)=O)cc2c1 | inactive |
| COc1ccc2[nH]c(=O)c(CNc3ccc(C)c(C)c3)cc2c1 | inactive |
| CC(=O)N1C=CN(C(C)=O)C(c2cn(C)c3ccccc23)C1c1cn(C)c2ccccc12 (stereo not drawn) | inactive |
| Cc1cc(C)nc(NC(=NCCc2c[nH]c3ccccc23)NC(=O)c2ccco2)n1 | inactive |
| O=C(Cc1coc(-c2ccc(F)cc2)n1)Nc1ccccc1 | inactive |
| CCCCCNC(=O)C1CC=CCC1C(=O)O (stereo not drawn) | inactive |
| C[C@@H]1CN([C@H](C)CO)C(=O)Cc2cc(NC(=O)CCCCCC(=O)Nc3ccccc3N)ccc2O[C@H]1CN(C)CC1CCCCC1 | inactive |
| C[C@H]1CN([C@@H](C)CO)C(=O)Cc2cc(NC(=O)CCCCCC(=O)Nc3ccccc3N)ccc2O[C@@H]1CN(C)CC1CCCCC1 | inactive |
| COc1ccc(S(=O)(=O)N(C)C[C@@H]2OCCCC[C@H](C)Oc3ccc(NC(=O)Nc4ccc(C(F)(F)F)cc4)cc3C(=O)N([C@@H](C)CO)C[C@@H]2C)cc1 | inactive |

| SMILES | outcome |
| --- | --- |
| OC[C@H]1[C@@H]2c3ccccc3NC[C@@H]2N1Cc1ccccc1Cl | inactive |
| CCOc1ccccc1OCCOc1ccccc1CC | inactive |
| COc1ccc(NC(=O)N(C)C[C@@H]2OCCCC[C@@H](C)Oc3ccc(NS(=O)(=O)c4c(C)noc4C)cc3C(=O)N([C@H](C)CO)C[C@H]2C)cc1 | inactive |
| C[C@@H]1CN([C@@H](C)CO)C(=O)c2cc(NC(=O)Cc3cn(C)c4ccccc34)ccc2O[C@H]1CN(C)S(=O)(=O)c1cccs1 | inactive |
| CC(C)(C)c1cc(C(F)(F)F)c(C#N)c(=O)[nH]1 | inactive |
| C=CCn1c(COc2ccc(Cl)cc2)nnc1SCC(=O)c1c(N)n(C)c(=O)n(C)c1=O | inactive |
| COc1ccc(S(=O)(=O)Nc2ccc3c(c2)CC(=O)N([C@H](C)CO)C[C@@H](C)[C@@H](CN(C)Cc2ccc(C(F)(F)F)cc2)O3)cc1 | inactive |
| CCOC(=O)C1CCN(C=Nc2cc(C)on2)CC1 | inactive |
| COc1ccc(S(=O)(=O)Nc2ccc3c(c2)C(=O)N([C@@H](C)CO)C[C@H](C)[C@@H](CN(C)S(=O)(=O)c2ccc(F)cc2)OCCCC[C@H](C)O3)cc1 | inactive |
| NC(=O)C1CCN(Cc2nc3cc(Cl)ccc3c(=O)[nH]2)CC1 | inactive |
| C[C@@H]1CCCCO[C@@H](CN(C)C(=O)Nc2cccc3ccccc23)[C@H](C)CN([C@@H](C)CO)C(=O)c2cc(NS(=O)(=O)c3ccc(Cl)cc3)ccc2O1 | inactive |
| CCC/C(=C1/c2ccccc2C(=O)N1c1ccccc1)c1ccc2c(c1)OCCO2 | inactive |
| C[C@H](CO)N1C[C@H](C)[C@@H](CN(C)Cc2ccccc2F)Oc2ncc(C3=CCCCC3)cc2C1=O | inactive |
| C[C@@H]1CN([C@H](C)CO)C(=O)Cc2cc(NC(=O)Cc3cn(C)c4ccccc34)ccc2O[C@H]1CN(C)Cc1ccc(-c2ccccc2)cc1 | inactive |
| COc1ccccc1CNc1ncnc2c1nnn2Cc1ccccc1 | inactive |
| COc1ccc(CNc2ncnc3cc(OC)c(OC)cc23)cc1 | inactive |
| CC(c1ccco1)N(C(=O)Nc1ccc(Cl)cc1)c1ccccn1 (stereo not drawn) | inactive |
| COc1ccccc1-c1nnc(SCC(=O)N2CC(C)CC(C)C2)o1 (stereo not drawn) | inactive |
| COc1ccc(-n2nnnc2SCC(=O)N2CCCc3ccccc32)cc1OC | inactive |
| CNC[C@@H]1Oc2ccc(NC(=O)Nc3ccc(C(F)(F)F)cc3)cc2CC(=O)N([C@@H](C)CO)C[C@@H]1C | inactive |
| CCOc1cc(CNCc2ccncc2)cc(Br)c1OCc1ccccc1F | inactive |

| SMILES | outcome |
| --- | --- |
| COc1ccc2c(c1)c(C(=O)OCCN(C)C)c(C)n2C | inactive |
| O=C(COc1ccccc1)Nc1ccc(S(=O)(=O)N2CCCC2)cc1 | inactive |
| Cc1c(C(=O)N2CCOCC2)oc2ccc(S(=O)(=O)N3CCCC3)cc12 | inactive |
| C[C@H]1CCCCO[C@@H](CN(C)C(=O)Nc2cccc3ccccc23)[C@@H](C)CN([C@@H](C)CO)C(=O)c2cc(NS(=O)(=O)c3ccc(Cl)cc3)ccc2O1 | inactive |
| C[C@@H]1CN([C@H](C)CO)C(=O)c2cc(C3=CCCCC3)cnc2O[C@@H]1CN(C)Cc1ccccc1F | inactive |
| Cc1noc(C)c1NC(=O)Nc1ccc2c(c1)C(=O)N([C@@H](C)CO)C[C@@H](C)[C@H](CN(C)S(=O)(=O)c1c(C)noc1C)OCCCC[C@@H](C)O2 | inactive |
| Nc1nnnn1NCc1cccc(OCc2ccccc2)c1 | inactive |
| COc1cc(CCC(=O)OCc2nnc(-c3ccccc3)o2)cc(OC)c1OC | inactive |
| Cc1ccc(N2C(N)=NC(N)=NC2(C)C)c(C)c1 | inactive |
| CCOC(=O)N1CCN(C(=O)c2ccc3c(=O)n(CCc4ccccc4)c(=O)[nH]c3c2)CC1 | inactive |
| CN1C(=O)c2cc(NS(=O)(=O)c3ccc(Cl)cc3)ccc2OC[C@@H]2O[C@@H](CC(=O)N3CCc4ccccc4C3)CC[C@H]21 | inactive |
| COc1cccc(C(=O)CN2C3=NCCCN3c3ccccc32)c1 | inactive |
| CCCCN1C(=O)NC(NC(C)=O)(C(F)(F)F)C1=O (stereo not drawn) | inactive |
| Cc1cccc(N=c2oc3cc(O)ccc3cc2C(N)=O)c1 | inactive |
| O=C(Cn1ncc2c3ccccc3n(Cc3cccc(Cl)c3)c2c1=O)NCC1CCCO1 (stereo not drawn) | inactive |
| O=c1c2ccccc2n(Cc2ccc(F)cc2)c(=O)n1C1CCCC1 | inactive |
| N#Cc1cc(-c2ccccc2)nnc1Sc1ccc(Cl)cc1 | inactive |
| COc1ccc(CN(Cc2cccn2C)C(=O)c2cc3cc(OC)ccc3[nH]2)cc1 | inactive |
| Cn1c(-c2ccc(F)cc2)cnc1NCc1ccc(F)cc1 | inactive |
| COc1cc(NC(=O)c2cccs2)c(C(=O)OCC(=O)NCc2ccco2)cc1OC | inactive |
